Compounds with a hit are over-represented: about 0.78% of the library has one in this group of screens.
PGK inhibitor – qHTS Assay to Find Inhibitors of Phosphoglycerate Kinase. Phosphoglycerate kinase, glycosomal (Trypanosoma brucei brucei), P07378. PGK/GAPDH coupled, Kinase-Glo luminescence, 60 min. Potency, µM (series often up to 57.5 µM), without a hit: at the top dose activity change, negative = inhibition, most hits filed as inhibitors. actives 0.043% (n = 380,000); also: potency is read from the fitted curve at half-maximal effect; % is scaled to controls: 0 for no effect and ±100 for the full control effect; nearly all actives have a fitted effect of over 60% in size
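Recombinant glycosomal PGK reaction used 1,3-bisphosphoglycerate generated in-well by GAPDH (100nM final) in 100mM TEA pH 7.6, 5mM MgCl2, 0.01% Tween-20. After 60 minutes at room temperature, ATP was read by Kinase-Glo Plus luminescence end-point.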
GLS inh – qHTS for Inhibitors of Glutaminase (GLS); Glutaminase kidney isoform, mitochondrial (Homo sapiens), O94925; GLS enzymatic activity, qHTS titration; Potency, µM (top dose mostly 45.5 µM), for inactives: at the highest dose activity change, negative = inhibition, usual class: inhibitors; actives 0.21% (n = 410,000); also: potency is read from the fitted curve at half-maximal effect; % is scaled to controls: 0 for no effect and ±100 for the full control effect
Target sequence (O94925 whole entry, looked up, canonical isoform): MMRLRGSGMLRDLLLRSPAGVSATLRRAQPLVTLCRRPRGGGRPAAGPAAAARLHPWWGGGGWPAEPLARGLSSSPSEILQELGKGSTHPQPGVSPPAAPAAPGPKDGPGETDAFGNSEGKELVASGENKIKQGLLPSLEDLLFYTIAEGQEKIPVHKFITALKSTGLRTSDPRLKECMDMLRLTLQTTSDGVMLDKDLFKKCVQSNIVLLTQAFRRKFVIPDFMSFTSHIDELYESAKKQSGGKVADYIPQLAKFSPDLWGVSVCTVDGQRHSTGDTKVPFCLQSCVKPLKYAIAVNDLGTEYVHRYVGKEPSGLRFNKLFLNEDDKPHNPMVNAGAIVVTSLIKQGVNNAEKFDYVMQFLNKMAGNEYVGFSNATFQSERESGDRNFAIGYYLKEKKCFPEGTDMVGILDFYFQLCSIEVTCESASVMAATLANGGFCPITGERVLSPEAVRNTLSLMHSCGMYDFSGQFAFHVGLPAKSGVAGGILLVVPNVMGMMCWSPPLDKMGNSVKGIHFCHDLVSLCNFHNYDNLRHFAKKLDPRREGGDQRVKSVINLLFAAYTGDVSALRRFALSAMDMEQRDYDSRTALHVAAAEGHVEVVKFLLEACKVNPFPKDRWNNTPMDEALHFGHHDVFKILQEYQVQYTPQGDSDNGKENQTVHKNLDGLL
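hKGA in 45 mM KH2PO4 pH 8.2, 0.02% Tween-20 with pin-transferred compounds; 1 mM L-glutamine (stock) plus glutamate oxidase/HRP/Amplex Red coupling added. Fluorescence read initially and after 30 min at RT.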
PI4K2A inh – qHTS for small molecular inhibitors of PI4K2A; actives 0.13% (n = 420,000); Phosphatidylinositol 4-kinase type 2-alpha (Homo sapiens), Q9BTU6; purified PI4K2A, ADP-Glo luminescence, 1 h; hits give low values; activity change, negative = inhibition, % at 76.9 µM; AID 1346378, 2018; in the data active = activity change below about -50%; inconclusive = mostly about -30% to -49%;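 also: -100% = wells without enzyme as full effect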
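PI4K2A activity was measured by ADP-Glo luminescence: enzyme (4 ug/mL stock) and phosphatidylinositol (1.2 mM stock) in Tris pH 7.5/MgCl2/EGTA/Triton X-100 buffer were reacted with ATP (300 microM stock) for one hour at ambient temperature.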
CCT modulator – High-Throughput Screening for Modulators of Cytosolic Chaperonin Activity; purified chaperonin ATPase assay, HTRF ADP detection, 30 min; activity change, % (no concentration beside the values), hits read low; actives 0.3% (n = 360,000); AID 651819, 2012; in the data active = activity change below about -30%; also: % is scaled to controls: 0 for no effect and ±100 for the full control effect
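We incubate TRiC, 40 or 20 nM final, with library compounds at 76 uM and 10 uM ATP for 30 min at 37 °C. ADP formed is detected with Transcreener HTRF reagents after 30 min at room temperature.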
PINK1 modulator – A Quantitative High throughput Screen to Identify Chemical Modulators of PINK1 Expression; AID 624263, 2012; Potency, µM (highest dose often 76.6 µM), inactives show at the top dose activation (PINK1 increase), hits mostly activators; PINK1 immunofluorescence, high-content cytometry, 24 h; actives 0.2% (n = 410,000); active = well fitted activation curve with a large enough effect; inconclusive = small, poorly fitted or top-dose-only effect; cell line not stated here; also: potency is read from the fitted curve at half-maximal effect; % of control where 0% means no effect; nearly all actives have a fitted effect of over 65% in size
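PINK1 protein, normally rapidly degraded, was detected by immunofluorescence after 24 hour compound treatment of a stable cell line. Titration data (5 concentrations) came from laser-scanning cytometry, with CCCP-treated wells as controls.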
Numbers without * were called inactive; i = inactive; ? = inconclusive; / = not tested or not shown; [ ] = remark or other dose. Unless noted, calls follow the shape of the dose curve; as a rule, active = well fitted curve in the direction sought with a large enough effect; inconclusive = small, poorly fitted or top-dose-only effect, or another doubt; inactive = no such curve, though single readings can be large; an effect the other way counts as inactive or inconclusive.

SMILES | PGK inhibitor | GLS inh | PI4K2A inh | CCT modulator | PINK1 modulator
COc1cc(C)ccc1NC(=O)c1ccc(S(=O)(=O)N2CCOCC2)cc1 | 7.6% | 12.0% | 4.7 | -30.1* | -1.3%
CCC(O)CNC(=O)c1cnn(-c2nccc(-c3cc(C)sc3C)n2)c1C1CC1 (centres undefined) | / | / | / | / | 4.8%
Cc1ccccc1C(=O)Nc1nc(=S)ss1 | -4.7% | -4.1% | 0.6 | -57.5* | 10.8%
O=C(CCc1c[nH]c2ccccc12)N1CCC(n2c(C3CCCO3)nc3cc(C(F)(F)F)ccc32)CC1 (centres undefined) | / | / | / | / | 1.9%
CN(CCC#N)C(=O)COC(=O)c1c2c(nc3ccccc13)/C(=C\c1ccco1)CC2 | -28.8% | 11.2µM* | -51.7* | -9.0 | 6.6%
O=C(O)CCCC(=O)Nc1ccc(Cl)cc1 | -7.3% | 0.8% | -17.2 | -64.9* | -0.8%
N/C(=N\OC(=O)c1ccc(Cl)cc1Cl)c1ccccn1 | -27.9% | 0.6% | -30.0 | -5.2 | -0.2%
CN1CCCN(C(=O)[C@@H]2C[C@@H](Sc3nc4ccccc4[nH]3)CN2Cc2ccc(OC(F)(F)F)cc2)CC1 | / | / | / | / | 0.1%
Fc1ccccc1NC(=S)NNc1ncc(C(F)(F)F)cc1Cl | -2.5% | ? | -0.7 | -1.3 | 15.8µM*
CC(=O)Nc1ccccc1-c1nc(CNC(=O)c2ccc(-c3ccccc3F)cc2)c(C)o1 | / | / | / | / | 2.9%
Cc1ccc(/C=N/Nc2nc3ccccc3s2)o1 | 4.7% | 8.91µM* | -1.6 | 1.5 | 4.7%
COc1ccccc1NS(=O)(=O)c1cc(NC(=S)Nc2cc(C)cc(C)c2)ccc1Cl | -4.2% | 18.3% | 3.1 | 2.6 | 44.7µM*
COc1ccccc1OCC(=O)Nc1ncc(C)s1 | -13.6% | -4.7% | 6.0 | -0.7 | 0.3%
Cc1cc(C(=O)N2CCOc3ccc(CN4CCC(Oc5cccnc5)CC4)cc3C2)c(C)o1 | / | / | / | / | 1.5%
O=C(NCc1ccncc1)C12CC3CC(CC(C3)C1)C2 | -2.8% | -0.3% | -6.1 | -84.3* | -1.4%
CCn1c(=O)c2c(nc(C=Cc3ccc(OC)c(OC)c3)n2C)n(CC)c1=O | / | / | -1.8 | / | /
Cc1ccc(-c2nc3ccccc3s2)cc1NC(=O)c1cc(-n2cnnc2)ccc1Cl | -0.3% | -7.5% | 6.5 | -1.8 | 3.55µM*
COc1ccc(C(=O)NCCN2Cc3cc(C)ccc3OC(C)C2)c(OC)n1 (centres undefined) | / | / | / | / | -0.8%
COc1ccc(NC(=O)/C(=C\c2ccc(OS(=O)(=O)c3ccc(C)cc3)cc2)NC(=O)c2ccccc2)cc1 | -2.8% | 1.3% | -11.4 | 1.9 | 1.0%
O=C(NOCC1CC1)c1ccc(F)c(F)c1Nc1ccc(I)cc1Cl | / | / | 1.2 | / | /
CCC1(O)C(=O)OCc2c1cc1n(c2=O)Cc2cc3c(N)cccc3nc2-1 (centres undefined) | -2.7% | 1.6% | 0.5 | -1.5 | -6.5%
COCCN1C(=O)/C(=C/c2ccc(N3CCCC3)cc2C)SC1=S | -9.1% | -4.4% | 0.5 | 1.2 | 22.4µM*
COc1ccc(CCNC(=O)C/C(C)=N/NC(=O)c2ccc(N)cc2)cc1OC | 0.5% | 18.7% | -6.0 | 1.0 | 2.2%
CCCCCOc1ccccc1/C(=C\SC)n1ccnc1 | / | / | 3.2 | / | /
O=C(CN1C(=O)NC2(CCCC2)C1=O)N1CCN(c2ccccc2O)CC1 | 0.4% | 3.16µM* | 1.6 | 2.2 | 0.4%
SMILES | PGK inhibitor | GLS inh | PI4K2A inh | CCT modulator | PINK1 modulator
CN(C)S(=O)(=O)c1cccc(NC(=S)N/N=C/c2ccc(O)c(O)c2O)c1 | -0.9% | 7.94µM* | 1.5 | -1.5 | -0.4%
COc1ccc(NS(=O)(=O)c2ccc(NC(=S)NCC3CCCO3)cc2)cc1 (centres undefined) | -1.8% | -0.6% | -0.8 | 0.1 | 3.2%
Cn1c(N/N=C/c2cccs2)cc(=O)n(C)c1=O | 9.3% | 3.6% | ? | 0.5 | -0.4%
CCn1cc(C(=O)N2CCCc3ccccc32)c2cc(OC)c(OC)cc2c1=O | 7.1% | 1.2% | -0.1 | -30.2* | 0.4%
O=C(NNC(=S)NC(=O)c1ccccc1[N+](=O)[O-])c1ccccc1O | i | 0.0% | 4.0 | -1.2 | 28.2µM*
O=C(c1ccccc1)c1cc(-c2ccccc2)on1 | ? | -3.6% | -51.1* | 0.4 | 1.3%
COC(=O)/C(C(C)=O)=C(\C=C\N(C)C)N(C)C | -7.2% | -4.3% | -1.8 | 1.1 | /
CCN1/C(=C2/SC(=S)N(NC(C)=O)C2=O)Sc2ccccc21 | -5.1% | 2.0% | 2.3 | -6.0 | 22.4µM*
COc1ccc(COc2ccsc2C(=O)Nc2ccc(Cl)c(Cl)c2)cc1 | 1.2% | 2.1% | 0.2 | -0.8 | 10µM*
COCCN(CCOC)C(=O)c1cc2sc3ccccc3c2s1 | 5.0% | -0.4% | -4.1 | -31.0* | -1.7%[38.3 µM]
CCC(=O)Nc1c(C(=O)Nc2ccc3c(c2)OCCO3)oc2ccccc12 | -8.5% | 2.9% | -1.5 | -1.6 | 0.1%
COc1ccc(OC)c(CN2CCCC(c3nc(-c4ccncc4)ncc3-c3ccccc3C)C2)c1 (centres undefined) | / | / | / | / | 0.8%
COc1ccc(NS(=O)(=O)c2cc(N)ccc2N2CCOCC2)cc1 | -6.3% | 32.6% | 8.0 | -0.7 | 0.2%
O=C(Cc1cccs1)N1CCN(S(=O)(=O)c2ccc(F)c(F)c2)CC1 | i | -10.7% | 5.0 | -1.5 | -0.5%
CCn1c(-c2cc(-c3cc(C)ccc3C)nc3ccccc23)n[nH]c1=S | -3.8% | -0.8% | 0.8 | -72.2* | -1.5%
O=C(O)c1cc(N2N=C(C(F)(F)F)/C(=C/C=C/c3ccco3)C2=O)ccc1Cl | ? | 8.91µM* | -66.7* | -3.0 | 0.9%
COc1ccc(C(C#N)c2ccc(=O)[nH]n2)cc1 (centres undefined) | -4.9% | 2.4% | -62.2* | -0.3 | -0.9%
CC(C)(C)c1csc(NNC(=O)c2ccc(Br)cc2)n1 | 11.6% | 5.01µM* | 0.4 | -1.5 | -0.2%
Cn1ccc(C(=O)NCC2CCC3(CCN(Cc4ccc(F)cc4F)CC3)O2)n1 (centres undefined) | / | / | / | / | -0.5%
CC(=O)N[C@@H](C)C(=O)NCC1Cc2cc(C)cc(-c3cnccn3)c2O1 (some centres undefined) | / | / | / | / | -0.4%
CN(c1ccccc1)S(=O)(=O)c1ccc(Cl)c(C(=O)Nc2ccc(-c3nc4ccccc4[nH]3)cc2)c1 | -8.4% | -9.0% | 2.8 | -0.4 | 11.2µM*
O=C(Nc1nc2ccccc2[nH]1)c1ccc(F)c(S(=O)(=O)N2CCOCC2)c1 | -7.8% | 4.9% | 6.8 | -43.7* | 0.3%
CNC(=O)CN(CCN(CCN(CC(=O)[O-])CC(=O)NC)CC(=O)[O-])CC(=O)[O-].O.[Gd+3] | / | / | 4.0 | / | /
